High-throughput results as filed in PubChem BioAssay.
D2 PAM-1 – positive allosteric modulators of human D2 dopamine receptor | P14416 | DiscoveRx D2 beta-arrestin cells, luminescence, 90 min; 100% = 57 uM dopamine signal | potentiation, % (no concentration beside the values) | 360,000 tested, 0.23% active; in the data active = potentiation above about 50%; inconclusive = mostly about 30% to 49%
Target sequence (P14416 whole entry, looked up): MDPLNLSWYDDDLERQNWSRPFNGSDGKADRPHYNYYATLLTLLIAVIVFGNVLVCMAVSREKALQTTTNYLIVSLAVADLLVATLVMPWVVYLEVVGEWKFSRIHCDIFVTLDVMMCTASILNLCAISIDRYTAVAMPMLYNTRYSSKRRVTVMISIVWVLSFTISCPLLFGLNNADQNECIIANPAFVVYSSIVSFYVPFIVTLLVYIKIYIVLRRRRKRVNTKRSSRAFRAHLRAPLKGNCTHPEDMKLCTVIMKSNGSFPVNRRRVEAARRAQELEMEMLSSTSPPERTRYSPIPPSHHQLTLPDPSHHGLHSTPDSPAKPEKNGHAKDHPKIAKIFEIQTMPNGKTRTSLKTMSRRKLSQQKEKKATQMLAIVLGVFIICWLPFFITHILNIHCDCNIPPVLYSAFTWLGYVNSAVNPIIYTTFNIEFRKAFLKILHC
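D2 cells co-treated with compound plus 50 nM dopamine (EC20) for 90 min at 37 deg C to detect potentiation. Beta-arrestin recruitment was read as enzyme-fragment luminescence after 1 h at ambient temperature. Full response was set by 57 uM dopamine.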
D2 ag-1 – D2 dopamine receptor (human) agonism. HEK293 T-REx D2 cells, calcium flux agonist mode. 340,000 tested, 0.53% active. AID 485358. activation, % at 2 µM;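 active = activation over 3 SD above normal in the single-dose calcium agonist read, cut at about 30% in these data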; also: 0% is about no effect
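Agonism is scored from calcium flux in a force-coupled, inducible HEK293 cell line expressing D2, read kinetically for 180 s after compound addition against dopamine controls.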
D2 antagonist – D2 dopamine receptor (human) antagonism. inhibition, % at 10 µM. P14416. 340,000 tested, 2% active. HEK293 TREx D2 cells, calcium flux, dopamine EC80; in the data active = inhibition above about 30%; inactive = below that, where a call was filed; also: 0% is about no effect
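Overnight-induced (tetracycline, 30 C) HEK293 T-REx cells carrying force-coupled D2 receive a no-wash calcium dye, then compound, then EC80 dopamine at 180 s; signals are read kinetically throughout.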
D2 ag-2 – human D2 receptor agonism in beta-arrestin assay; P14416; DiscoveRx PathHunter D2 beta-arrestin, luminescence, 90 min; 100% = 57 uM dopamine signal; activation, % (test concentration not listed); 360,000 tested, 0.084% active; in the data active = activation above about 40%; inconclusive = between about 15% and that limit
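DiscoveRx PathHunter D2 beta-arrestin cells (2,100/well) attached overnight, then compound-stimulated 90 min at 37 C in HBSS/10 mM HEPES/0.1% Tween-20 buffer; beta-galactosidase complementation read by luminescence after 1 h at ambient temperature. Dopamine 57 uM final (EC100) as control.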
D2 PAM-2 – D2 dopamine receptor (human) potentiation | HEK293 T-REx D2, calcium flux, EC20 dopamine potentiation | potentiation, % at 10 µM | 340,000 tested, 0.34% active | AID 485347;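 active = potentiation over 3 SD above the plate norm, cut at about 30% in these data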; also: 0% is about no effect
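Calcium flux readout, no-wash dye, 1 read/s. Inducible HEK293 Trex D2 line, overnight 30 C. Compound alone 180 s (agonist flags), then EC20 dopamine, another 180 s to score potentiation.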
* hit, by the source's call; ? = inconclusive; · = no result shown. Shown are actives, neighbours in structure and some others; about 2.4% of the full set was active somewhere.

SMILES | D2 PAM-1 | D2 ag-1 | D2 antagonist | D2 ag-2 | D2 PAM-2
O=C(Nc1ccc(S(=O)(=O)NC2=NCCCCC2)cc1)c1cccc(OC(F)F)c1 | -9 | · | · | -5 | ·
Cc1cccc(OCC(=O)Nc2ccc3nc(C)sc3c2)c1 | -5 | -1 | -7 | -3 | 34*
O=C(NC(Cc1ccc2c(c1)OCO2)C(=O)N1CCCC1C(=O)O)c1ccccc1 (stereo unspecified) | 3 | -1 | 34* | 0 | 9
Cc1c(C)n(O)c2ccc3nonc3c12 | 1 | 1 | 41* | -2 | 9
O=C(CCC(=O)N1CCOc2ccc(Cl)cc21)NCCCN1CCN(Cc2ccccc2)CC1 | -13 | 1 | 41* | 0 | -15
Cc1c(C(=O)Nc2ccc(-n3c(C)nc4ccccc4c3=O)cc2)cccc1[N+](=O)[O-] | · | -5 | · | · | 2
OCCc1ccc(NCCc2cccs2)cc1 | 3 | · | · | 2 | ·
COc1ccccc1NC(=O)N(Cc1cccs1)Cc1cc2cc3c(cc2[nH]c1=O)OCO3 | -2 | 0 | 36* | 5 | -15
O=C(c1ccc(C(=O)N2CCCCCC2)cc1)N1CCCCCC1 | 1 | 0 | 5 | -4 | 32*
COc1ccc(C(=O)NNC(=S)NC(=O)C(C)(C)C)cc1 | -11 | 92* | 62* | -1 | -26
Cc1c(C(=O)N2CCN(S(=O)(=O)c3cc(F)ccc3F)CC2)oc2ccccc12 | -3 | -1 | 12 | -1 | 16
O=C(O)c1ccccc1-c1ccccc1C(=O)NNc1ccccc1 | 5 | 37* | -28 | -4 | -5
CCC(Oc1ccc(C)cc1)C(=O)Nc1ccc(S(=O)(=O)Nc2nccs2)cc1 (stereo unspecified) | -6 | 2 | 14 | -3 | 42*
Cc1cc(C)c2ccc(C)[n+]([O-])c2c1O | -14 | 0 | 37* | 1 | 1
C=Cc1ccc(CN2C(=O)N(c3cccc(Cl)c3)S(=O)(=O)c3ccccc32)cc1 | · | 1 | · | · | -11
CCC1CCCCN1CCCNC(=O)c1c(O)nc2ccccn2c1=O (stereo unspecified) | 4 | 0 | · | -3 | -10
Cc1ccc(NC(=O)c2ccc([N+](=O)[O-])o2)c(C)c1 | 5 | 0 | 33* | ? | -5
CCOc1ccc(Br)cc1S(=O)(=O)Nc1cccc(-c2ccc(OC)nn2)c1 | · | 0 | · | · | 6
CN1CCN(S(=O)(=O)c2ccc(SCCOc3ccccc3)nc2)CC1 | -8 | -1 | 9 | -3 | -2
O=S(=O)(/C=C/c1ccccc1)N1CCN(c2ccccc2)CC1 | -1 | 0 | -1 | 1 | -7
COc1cccc(N2CCN(C(=O)c3c(C)oc4ncnc(N5CCCCC5)c34)CC2)c1 | · | -2 | · | · | -1
Cc1cc(C)c(C)c(S(=O)(=O)N2CCN(C(=O)c3cc(S(=O)(=O)N4CCOCC4)ccc3F)CC2)c1C | 9 | · | · | 0 | ·
CC1CC1c1ccc(/C=C(\C#N)C(=O)Nc2ccc(Cl)cc2)o1 (stereo unspecified) | -35 | 0 | 76* | -3 | -25
COc1ccccc1N1CCN(CC(=O)c2c(C)n(C)c3ccccc23)CC1 | -31 | 0 | 24 | -1 | -25
O=C(CN1CCN(c2ccccn2)CC1)Nc1ccc(Oc2ccccc2)cc1 | 10 | · | · | 50* | ·
SMILES | D2 PAM-1 | D2 ag-1 | D2 antagonist | D2 ag-2 | D2 PAM-2
CC(C)=CCN1CCN(Cc2cccn2-c2ccccn2)CC1CCO (stereo unspecified) | -6 | -2 | 99* | -6 | -5
CCCOc1ccccc1C(=O)N(Cc1cccc(Br)c1)C1CCS(=O)(=O)C1 (stereo unspecified) | 3 | 1 | 47* | 2 | 1
O=C(CSc1ccc(S(=O)(=O)N2CCCCC2)cn1)Nc1ccccc1Br | 1 | -1 | 3 | 41* | 10
O=C(O)c1cc(NS(=O)(=O)c2ccc3ccccc3c2)ccc1O | -22 | 0 | 11 | -3 | 7
COc1ccc(NC(=O)N2CCC(C(=O)c3ccc(F)cc3)CC2)cc1 | -15 | 0 | -15 | 1 | 8
Fc1ccc(NC(=S)N/N=C/c2cccc(Br)c2)c(F)c1 | 2 | 0 | 2 | -2 | 48*
CCc1nc(SCC(=O)Nc2ccccc2OC)c2c(C)c(C)sc2n1 | 9 | 1 | -7 | -6 | -9
CC(=O)Nc1nonc1-c1nnc(SCC(=O)Nc2c(C)cccc2C)n1-c1ccccc1 | · | 4 | · | · | -17
COc1cc(NCCCC(C)N)c2ncccc2c1 (stereo unspecified) | 4 | -3 | 2 | 6 | 9
